Compound activity deposited in PubChem by National Center for Advancing Translational Sciences (NCATS).
D3 antag: qHTS of D3 Dopamine Receptor Antagonist: qHTS; D(3) dopamine receptor (Homo sapiens), P35462; D3R cells, DiscoveRx beta-arrestin luminescence, antagonist mode; hits give low values; max response, negative = inhibition, %; 2.5% of 360,000 active; in the data active = max response below about -50%; inconclusive = no clear call, values can overlap the other calls
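Cells expressing the human receptor were seeded at 1500 cells/well, incubated overnight at 37 degrees C in 5% CO2, then exposed to library compounds with dopamine controls for 90 minutes at 37 degrees C before luminescent detection.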
D1 antagonist: Antagonist of Human D 1 Dopamine Receptor: qHTS. D(1A) dopamine receptor (Homo sapiens), P21728. HEK293 TREx D1 cells, calcium flux, dopamine EC80; hits give low values. activity change, negative = inhibition, % at 10 µM. 3.2% of 360,000 active; in the data active = activity change below about -30%
Target sequence (P21728 whole entry, looked up): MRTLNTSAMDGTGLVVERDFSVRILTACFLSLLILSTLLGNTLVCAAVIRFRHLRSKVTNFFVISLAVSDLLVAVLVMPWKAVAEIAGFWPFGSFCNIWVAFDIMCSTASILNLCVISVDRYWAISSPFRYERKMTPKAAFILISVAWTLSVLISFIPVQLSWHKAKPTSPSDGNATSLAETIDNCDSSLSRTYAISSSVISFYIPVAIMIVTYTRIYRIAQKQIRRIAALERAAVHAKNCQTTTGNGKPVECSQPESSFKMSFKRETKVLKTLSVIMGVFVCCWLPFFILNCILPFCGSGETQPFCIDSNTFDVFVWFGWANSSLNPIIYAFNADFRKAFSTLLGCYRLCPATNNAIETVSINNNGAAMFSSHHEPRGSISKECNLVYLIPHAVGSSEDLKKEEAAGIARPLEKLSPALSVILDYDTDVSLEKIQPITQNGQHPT
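Cells carrying a force-coupled, tetracycline-inducible human D1 receptor report calcium flux. Each well gets a 10 s baseline, compound with 180 s monitoring, then an EC80 dopamine stimulus with a second 180 s kinetic read.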
DRD3 agonist: qHTS of D3 Dopamine Receptor Agonist: qHTS | D(3) dopamine receptor (Homo sapiens), P35462 | D3R DiscoveRx beta-arrestin cells, luminescence, 90 min | max activation, % | 0.58% of 410,000 active | AID 652048, 2013; in the data active = max activation above about 30%
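Agonist-mode cell screen: cells plated at 1500/well and incubated overnight at 37 °C, then exposed to library compounds for 90 min at 37 °C. Detection reagent was added for 30–60 min at room temperature, and luminescence was read.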
D1 PAM: Potentiators of Human D1 Dopamine Receptor: qHTS | D(1A) dopamine receptor (Homo sapiens), P21728 | HEK293 TREx D1 cells, calcium flux, dopamine EC20 potentiation | potentiation, % at 10 µM | 0.036% of 360,000 active | AID 504651, 2011; in the data active = potentiation above about 30%
D1 agonist: Allosteric Agonists of the Human D1 Dopamine Receptor: qHTS; D(1A) dopamine receptor (Homo sapiens), P21728; HEK293 T-REx D1 cells, calcium flux, agonist mode; activation, % at 2 µM; 1% of 360,000 active; AID 504660, 2011; in the data active = activation above about 30%
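Tetracycline-induced HEK293 TREx D1 cells, force-coupled to calcium signalling, were dye-loaded with a no-wash calcium kit. Compound was pin-added after a 10 s baseline. Fluorescence was read kinetically at 1 cycle/s for 180 s, with calcium rises flagged as agonism.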
Hits are given with their value; 0 = inactive; ? = inconclusive; - = no result given; ! = repeats disagree. The list is not random: actives were taken first. Their share in the collection is about 6%.

SMILES | D3 antag | D1 antagonist | DRD3 agonist | D1 PAM | D1 agonist
COc1ccc(NC(=O)c2oc3ccccc3c2NC(=O)COc2ccccc2OC)c(OC)c1 | 0 | 0 | 58 | 0 | 0
COc1ccc(CNC(=O)/C=C/c2ccc(OCCCF)cc2)cc1 | 0 | - | 0 | - | -
Cn1cnnc1SCC(=O)c1c(N)n(Cc2ccccc2)c(=O)n(C)c1=O | 0 | -60 | 0 | 0 | 0
CC(C)N(Cc1ccccc1)S(=O)(=O)c1ccc(N2CCCCS2(=O)=O)cc1 | - | 0 | 0 | 0 | 0
Cn1c(=O)c2cc(C(=O)NCCCN3CCN(c4cccc(Cl)c4)CC3)sc2c2ccccc21 | - | -45 | 0 | 0 | 0
COc1ccc(Br)c(C(=O)N(C)CC(=O)Nc2ccc(N3CCOCC3)cc2)c1 | 0 | -51 | 0 | 0 | 0
CCOc1cc(/C=C(/C#N)C(=O)Nc2ccc(O)cc2)cc(Br)c1O | 0 | 0 | 0 | 0 | 47.6
COCCNC(=O)c1cc2c(-c3ccccc3F)nn(C)c2s1 | 0 | 0 | 0 | 0 | 0
COC(=O)C(C)Oc1ccc(Cc2ncc(C(F)(F)F)cc2Cl)cc1 (configuration not stated) | 0 | -36.8 | 0 | 0 | 0
Cc1nc2ccc(S(=O)(=O)N(C)CC(=O)Nc3cccc(C(F)(F)F)c3)cc2s1 | - | -33.2 | 0 | 0 | 0
O=c1[nH]c(=S)[nH]c2c1[C@H](C1CC1)O[C@H](CCc1ccccc1)C2 | -84 | - | 0 | - | -
CC(C)(C)NC(=O)C(c1ccncc1)N(C(=O)Cn1nnc(-c2ccc(F)cc2)n1)c1ccccc1F (configuration not stated) | 0 | 0 | 0 | 0 | 0
O=C(NCC1COc2ccccc2O1)c1ccc(NC(=O)c2ccco2)cc1 (configuration not stated) | 0 | -30 | 0 | 0 | 0
CN(C)c1ccc(CNC(=O)C2CCN(S(=O)(=O)c3ccc4c(c3)oc(=O)n4C)CC2)cc1 | 0 | 0 | 0 | 0 | 0
COc1ccc(N(C(=O)c2ccco2)S(=O)(=O)c2cccc([N+](=O)[O-])c2)cc1 | 0 | 0 | 0 | 0 | 0
O=C(CCN=C1NS(=O)(=O)c2ccccc21)OCC(=O)c1ccc(F)cc1 | 0 | 0 | 0 | 0 | 0
Cc1ccc(C(C)C)c(OCCn2c(=O)oc3ccccc32)c1 | 0 | 0 | 0 | 0 | 37.3
COc1ccc(N2CCN(S(=O)(=O)CCNC(=O)c3c(F)cccc3Cl)CC2)cc1 | - | 0 | 0 | 0 | 0
CCn1c2ccccc2c2cc(CNCc3ccc(OC)cc3OC)ccc21 | 0 | 0 | 0 | 0 | 94
COC(=O)C1=C(C)N(Cc2ccccc2)C(=NCc2ccccc2)N[C@H]1c1cccc(C(F)(F)F)c1 | 0 | - | 33 | - | -
CS(=O)(=O)c1ccc(C(=O)OCC(=O)NC(=O)C2CCCCC2)cc1[N+](=O)[O-] | ? | -33 | 0 | 0 | 0
C=C(CN(C)C)C(=O)c1ccc2c(c1)OCO2 | -54 | - | 0 | - | -
CCCCNC(=O)CCn1c(=O)c2ccccc2n(Cc2ccccc2C#N)c1=O | - | 0 | 0 | 0 | 0
O=c1[nH]c(=S)[nH]c2c1C(c1ccc(F)cc1)OC(CCc1ccccc1)C2 (configuration not stated) | 0 | - | 0 | - | -
CC1CCN(S(=O)(=O)c2ccc3c(c2)N(CC(=O)O)C(=O)CO3)CC1 | - | 0 | 0 | 0 | 0
SMILES | D3 antag | D1 antagonist | DRD3 agonist | D1 PAM | D1 agonist
COCCNC(=O)c1ccc2nc(CCc3ccccc3)oc2c1 | - | -36 | 0 | 0 | 0
O=C(CCN1CCc2ccccc21)c1ccc2c(c1)OCCO2 | ? | 0 | 0 | 0 | 0
O=C(CN1CCN(c2ccccc2F)CC1)N1CCc2ccccc21 | -54 | 0 | 0 | 0 | 0
CCOC(=O)Cn1c(S(=O)(=O)Cc2cccc(F)c2)nc(-c2ccccc2)c1-c1ccccc1 | 0 | -38.3 | 0 | 0 | 0
CC(C)Nc1nc(NCCOc2ccccc2Cl)c2sc(-c3ccccc3)cc2n1 | ? | - | 0 | - | -
COc1ccc(CN2CCN(C(=O)c3ccc(-c4ccccc4)cc3)CC2)c(OC)c1OC | 0 | 0 | 0 | 0 | 0
CC(/C=C/c1ccccc1)=N\NC(=O)c1cc(C)nc2ccccc12 | 0 | -36 | 0 | 0 | 0
CCOc1ccc(NC(=O)CN(C)C(=O)c2ccc(=O)[nH]c2)cc1OCC | 0 | -77 | 0 | 0 | 0
CCOc1ccc(NC(=O)c2c[nH]n3c(=O)cc(C4CCN(C(=O)OC(C)(C)C)CC4)nc23)cc1 | 0 | -32 | 0 | 0 | 0
Cc1ccc(C2C3=C(NCCN=C3c3ccccc3)C(=O)N2c2ccccc2)cc1 (configuration not stated) | 0 | 0 | 0 | 0 | 0
O=C(Nc1ccc(F)cc1)c1cccc(N2C(=O)C3C4CCC(C4)C3C2=O)c1 (configuration not stated) | 0 | 0 | 0 | 0 | 0
NC(=O)c1cc(Cl)cn(-c2ccccc2)c1=O | 0 | -48 | 0 | - | 0
CCOc1ccc(CCNC(=O)Cn2c(-c3cccs3)cc3ccccc32)cc1 | - | 0 | 0 | 0 | 0
Cc1cccc(C)c1NC(=O)C1=C(O)c2ccccc2N(C)S1(=O)=O | -52 | 0 | 0 | 0 | 0
Cc1ccc(S(=O)(=O)NCC(=O)OCc2csc(-c3ccccc3)n2)cc1 | 0 | 0 | 0 | 0 | 0
Cc1cc(NC(=O)Nc2ccc(Cl)cc2)n(C(C)(C)C)n1 | 0 | 0 | 0 | 0 | 0
COc1cccc(-n2c(SCc3ccc(F)cc3)nc3c([nH]c4ccccc43)c2=O)c1 | - | 0 | 0 | 0 | 0
O=C(NCCCc1ccccc1)c1ccccc1 | 0 | -41 | 0 | 0 | 0
COc1ccccc1Oc1cn[nH]c1-c1ccc(O)cc1O | 0 | -32.0 | 0 | 0 | 0
COc1ccccc1N1CCN(CC(=O)Nc2cccc(F)c2)CC1 | 0 | 0 | 0 | 0 | 0
CCN(C(=O)Cn1nc(Cc2ccncc2)c2ccccc2c1=O)c1cccc(C(F)(F)F)c1 | - | 0 | 0 | 0 | 0
CCS(=O)(=O)N1CC(=O)N(c2cc(Cl)ccc2C)C(C)(C(=O)NC2CCCCCC2)C1 (configuration not stated) | - | 0 | 0 | 0 | 0
CC1=CC(C)[C@H](/C=N/n2c(=O)[nH]c3c([nH]c4ccc(Br)cc43)c2=O)C(C)C1 (some centres not stated) | -67 | 0 | 0 | 0 | 0
CN(C)CCNC(=O)c1ccc(Cn2c(=O)c3cccn3c3cccnc32)cc1 | - | 0 | 0 | 0 | 0
COc1cc(/C=N/NC(=O)CCn2c3ccccc3c3ccccc32)cc(OC)c1OC | 0 | 0 | 42 | 0 | 0
COc1ccc(CNc2ncnc3c2[nH]c2cc(OC)c(OC)cc23)cc1 | 0 | 0 | 0 | 0 | 0
